About 83,000 compounds went through this panel and 20% of them were active in at least one assay; those are over-represented in the sample as a whole.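 Compound tested at a single concentration for 48 hours in 96-well plates; a percent growth value below 10 was scored as active.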 Values without a mark were called inactive. The source made the active and inactive calls.

For the assay, the system named is NCI-H322M lung. The assay is described as follows: NCI-60 one-dose screen, 48 h (100 = growth as untreated, 0 = no growth, -100 = all killed). As to conditions: 10 µM.
In the case of `O=C(Nc1ccc(I)cc1F)c1cc(-c2ccc(F)cc2F)ccc1O`, the growth was 6.19% (active). In the case of `CN1CCN(c2ccc(C(=O)/C=C/c3ccc(C#N)cc3)cc2)CC1` it was 94.2%; in that of `Cc1ccc([N+](=O)[O-])c(C(=O)Nc2ccc(-c3ccc4c(c3)NC(=O)/C4=C\c3ccc[nH]3)cc2)c1`, 48.9%; in that of `CN1CCO/C1=C(/NC(=O)c1ccc(Cl)cc1)[P+](c1ccccc1)(c1ccccc1)c1ccccc1`, 96.6%. Under `CNCc1cccc2c1OCCCCCC[C@@](C)(O)CC1(CC1)S(=O)(=O)c1ccc(cc1)-c1cnc(N)c(n1)C(=O)N2` stands -96.8% (active); under `Cc1cccc(NC(=O)CSc2nc3ccc(F)cc3c(=O)n2-c2ccc(Cl)cc2)c1C`, 81.6%. Turning to `CC(=O)OC[C@@]1(C)C2CC[C@]3(C)C(CC=C4C5CC(C)(C)CC[C@]5(C(=O)Nc5ccccc5)CC[C@]43C)[C@@]2(C)C[C@@H](OC(C)=O)[C@@H]1OC(C)=O` (stereo partly specified), the growth was 61.1%.

On to `CC1=C2C(=C[C@@](C)(COCOCCCl)[C@@H]2O)C(=O)[C@](C)(O)C12CC2`, for which the growth was -18.2% (active). Under `CCN1CCN(Cc2ccc(NC(=O)c3cccc(-n4cc(-c5ccc(NC(C)=O)nc5)nn4)c3)cc2C(F)(F)F)CC1` stands 125%. Under `O=C(c1ccc(O)cc1)C1[C@H](c2ccc(Br)cc2)[C@@H](c2ccccc2)NC12C(=O)Nc1ccccc12` (stereo partly specified) stands 51.6%; under `Nc1nnc(-c2c[nH]c3ccc(F)cc23)c(-c2c[nH]c3ncccc23)n1`, 61.1%.
